# Test results taken from PubChem BioAssay (NCATS).
# Results filed as inconclusive are left out. Entries that show only a call come without a potency. The source made the active and inactive calls. The call rests on the fitted dose curve; in most records, active means well fitted curve in either direction with a large enough effect (not every such curve was filed as active); inconclusive means small, poorly fitted or top-dose-only effect, or another doubt; inactive means flat fitted curve, though single readings scatter.
# Biological target: Mitogen-activated protein kinase 10 (Mus musculus) (UniProt Q61831)
# Experiment: JNK3 AlphaScreen Assay (AID 530);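 further: kinase came from lysate of stimulated human HepG2 cells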
# Conditions: JNK3 lysate, c-Jun phosphorylation; series mostly up to 57.1 µM
# From the text: NIH Chemical Genomics Center [NCGC]
# NIH Molecular Libraries Screening Centers Network [MLSCN]
# The c-jun N-terminal kinase (JNK) family are serine/threonine protein kinases that phosphorylate c-jun, a component of the transcription factor […] (AP-1). JNK kinases are members of the mitogen-activated protein kinase family including the extracellular regulated kinases and p38 kinases. Three JNK genes (JNK 1, 2, and 3) have been identified in humans so far. JNK1 and JNK2 have a broad distribution and JNK3 is primarily found in neuronal tissues and cardiac myocytes.
# JNK3 has been under consideration as a target for the treatment of neurodegenerative disorders. […] JNK pathway is also involved in pathological process in a mouse model of Parkinson's disease (Xia et al., 2001).
# Given these potential tissue distributions and links to neuroprotection, JNK3 inhibitors should provide useful investigational tools to study the role of this kinase in several diseases including, arthritis, stroke, myocardial infarction, ischemic injury and Parkinson's disease.
# A homogeneous AlphaScreen is developed to measure the activity of JNK3. AlphaScreen is a two bead-based proximity-dependent chemical energy transfer luminescent assay platform. The phosphorylation of a biotinylated c-jun substrate by JNK3 can be detected with an antibody raised against phosphorylated c-jun. This process brings streptavidin donor beads and Protein-A acceptor beads to within a proximity range of <200 nm, and subsequently lead a chemical luminescent reaction upon exciting donor beads with 680 nm laser excitation light. Inhibition of JNK3 activity by small molecules and subsequent decrease in the antibody binding to biotinylated c-jun could attenuate or abolish this chemical luminescent reaction.
# Yang DD, Kuan CY, Whitmarsh AJ, Rincon M, Zheng TS, Davis RJ, Rakic P and Flavell RA (1997) Absence of excitotoxicity-induced apoptosis in the hippocampus of mice lacking the Jnk3 gene. Nature 389:865-870. [PMID: 9349820]
# Herdegen T, Claret FX, Kallunki T, Martin-Villalba A, Winter C, Hunter T, and Karin M (1998) Lasting N-terminal phosphorylation of c-Jun and activation of c-Jun N-terminal kinases after neuronal injury. J.Neurosci. 18:5124-5135. [PMID: 9651196]
# Xia XG, Harding T, Weller M, Bieneman A, Uney JB and Schulz JB (2001) Gene transfer of the JNK interacting protein-1 protects dopaminergic neurons in the MPTP model of Parkinson's disease. Proc.Natl.Acad.Sci.U.S.A. 98:10433-10438.
# NCGC Assay Protocol Summary:
# GST-cJun (1-79) (Stratagene, La Jolla CA, #205145) was biotnylated by PerkinElmer (PerkinElmer-BioSignalInc. Montreal, Canada) and was detectable by the streptavidin Donor beads. Anti-(phospho)cJun (Ser73) antibody was from UpState (Charlottesvilles, VA, #06-659). JNK3-containing lysates were generated from HepG2 cells and pre-activated by interleukin1-beta and tumor necrosis factor alpha. All reagents were stored at -20 C before using. Phosphorylated biotinylated-GST-cJun was recognized by Anti-(phospho)cJun (Ser73) antibody and this process brings acceptor and donor beads together. Therefore JNK3 phosphorylation of cJun can be measured by Alpha reading by EnVision (PerkinElmer, Boston, MA).
# The composition of kinase buffer was (in mM) 20 tris- HCl (pH 7.6) 10 MgCl2, 1 DTT, and 0.1 Na3VO4 and 0.01% Tween-20. Beads were diluted in detection buffer containing (in mM) 20 tris-HCl (pH 7.7), 20 NaCl and 80 EDTA and 0.3% BSA. The assay was performed at room temperature. All compounds were screened as titrations from 0.6 nM to 46 uM final concentration. The assay was performed in 1536-well format (white solid bottom and untreated) as follows:
# Sequence,Parameter,Value,Description
# 1,Reagent,3 uL,Biotin-GST-cJun, Anti-(phospho)cJun and pre-activated JNK3-containing lysates
# 2,Compound,23 nL,Final concentration was 0.6nM to 46uM
# 3,Time,15 minutes,Room Temperature
# 4,Reagent,1 uL,ATP final concentration 10uM
# 6,Reagent,0.5 uL,2ng/well bead mixture
# […]
# Potency means the concentration at half of the fitted maximal effect.
row,SMILES,Potency
1,CN(C)c1nc(-c2ccc3c(c2)OCO3)nc2ccccc12,inactive
2,Cc1ccccc1-c1ccc2ncnc(-n3ccnc3)c2c1,inactive
3,COc1ccccc1CNc1cc(-c2cccnc2)ncn1,inactive
4,Cc1nc2cnc(N3CCN(C)CC3)nc2n(CCc2ccccc2)c1=O,inactive
5,O=c1cnc2cnc(N3CCOCC3)nc2n1Cc1cccs1,inactive
6,CN(C)Cc1ccccc1-c1ccc2ncnc(N(C)C)c2c1,inactive
7,O=[N+]([O-])c1cccc(Cl)c1Cl,inactive
8,CCO[Si](CCCN)(OCC)OCC,inactive
9,CC1=C2[C@H](/C=C(\C)C(=O)O)CC[C@@H](C)[C@H]2CC1,inactive
10,COc1ccccc1CNc1ccnc(-c2cccnc2)n1,inactive
11,COc1ccc2[nH]cc(CCNc3ncncc3-c3ccccc3C(F)(F)F)c2c1,inactive
12,COc1ccc(Oc2ncc3nc(-c4cccc(C#N)c4)c(=O)n(Cc4cccc(OC)c4)c3n2)cc1,inactive
13,CN(C)CCCCCCN(C)C,inactive
14,CN1CCN(c2ncc3nc(-c4cccc(C#N)c4)c(=O)n(CCc4ccccc4)c3n2)CC1,inactive
15,CCNc1ncc2ncc(=O)n(Cc3ccc(F)cc3)c2n1,inactive
16,CN(Cc1ccco1)c1nc(-c2ccccc2C(F)(F)F)nc2ccccc12,inactive
17,COc1ccc2[nH]cc(CCNc3ncnc4ccc(-c5cccc(C#N)c5)cc34)c2c1,inactive
18,N#CCCn1c(=O)c(-c2cccc(C#N)c2)nc2cnc(Oc3cccc(Cl)c3)nc21,inactive
19,COc1ccc2nc(N)sc2c1,inactive
20,O=c1cc(-c2cccc(O)c2)oc2c(O)c(O)ccc12,7.94 µM (active)

row,SMILES,Potency
1,COc1ccc2[nH]cc(CCNc3ncncc3-c3cccc(C#N)c3)c2c1,inactive
2,COc1ccccc1-c1nc(NC2CC2)c2ccccc2n1,inactive
3,Cc1ccccc1-c1ccc2ncnc(N3CCOCC3)c2c1,inactive
4,OCCNCCO,inactive
5,CCNc1ncc2nc(CCc3ccccc3)c(=O)n(CCC#N)c2n1,inactive
6,COc1cccc(-c2ccc3ncnc(N4CCNCC4)c3c2)c1,inactive
7,CN(C)C(=O)c1ccc(-c2cc(NCc3ccccc3)ncn2)cc1,inactive
8,CN1CCN(c2ncnc3ccc(-c4cccc(C#N)c4)cc23)CC1,inactive
9,Cc1cccc(CNc2ncncc2-c2ccccc2C)c1,inactive
10,C=CCc1ccc(OC)c(OC)c1,inactive
11,CN(C)C(=O)c1ccc(-c2nc(Nc3ccccc3)c3ccccc3n2)cc1,inactive
12,Cc1ccc([N+](=O)[O-])cc1N,inactive
13,O=c1c(CCc2ccccc2)nc2cncnc2n1Cc1ccccc1,inactive
14,COc1ccc2[nH]cc(CCNc3cc(-c4ccccc4OC)ncn3)c2c1,inactive
15,Clc1cc(Cl)c(Cl)c(Cl)c1Cl,inactive
16,COc1cccc(Nc2ncc3nc(-c4cc(F)cc(F)c4)c(=O)n(CCC#N)c3n2)c1,inactive
17,COCCn1c(=O)c(-c2cccs2)nc2cnc(N3CCNCC3)nc21,inactive
18,Clc1ccccc1-c1nc(-n2ccnc2)c2ccccc2n1,inactive
19,COCC(=O)O,inactive
20,COc1ncc2nc(-c3ccccc3)c(=O)n(Cc3cccs3)c2n1,inactive
